Results taken from PubChem BioAssay AID2107 (National Center for Advancing Translational Sciences (NCATS), 2009).
The campaign covered roughly 240,000 compounds. About 20 (0.008%) were called active. Not shown: some 1% with an inconclusive outcome. Calls come from the whole dose curve; as a rule, active = well fitted inhibition curve with a large enough effect; inconclusive = small, poorly fitted or top-dose-only effect, or effect the other way; inactive = flat fitted curve, though single readings scatter. Only a sample is shown. Peptide text beside a SMILES is read from it.

Each compound was assayed against Alpha-galactosidase A (Homo sapiens) (UniProt P06280) (assay: qHTS Assay for Inhibitors and Activators of Human alpha-Galactosidase From Spleen Homogenate). Conditions: 4MU-alpha-Gal fluorescence, 40 min; series mostly up to 80 µM.
Alpha-galactosidase A (Homo sapiens), sequence (P06280 32-429 limits assumed): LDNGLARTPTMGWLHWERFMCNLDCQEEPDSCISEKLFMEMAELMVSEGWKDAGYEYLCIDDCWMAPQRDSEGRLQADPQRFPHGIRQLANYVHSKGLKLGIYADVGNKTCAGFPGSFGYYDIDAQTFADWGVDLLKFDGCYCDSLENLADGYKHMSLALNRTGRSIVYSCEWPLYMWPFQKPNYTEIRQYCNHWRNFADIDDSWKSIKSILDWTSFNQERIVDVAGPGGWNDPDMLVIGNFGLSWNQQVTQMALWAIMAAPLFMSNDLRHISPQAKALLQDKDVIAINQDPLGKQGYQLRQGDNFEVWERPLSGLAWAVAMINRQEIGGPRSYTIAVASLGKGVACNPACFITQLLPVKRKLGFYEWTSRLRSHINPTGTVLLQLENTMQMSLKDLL
Method in brief: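 Inhibition or activation of alpha-galactosidase in human spleen homogenate is scored by 4-MU fluorescence after 40 min at 37C, pH 5.0, with 1 mM substrate. AC50s come from concentration-response fitted to the Hill equation.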

Row | SMILES | activity change, negative = inhibition
1 | Nc1ncnc2c1ncn2C1CC(O)C(CO)O1 (stereo not given) | inactive
2 | O=C(Nc1ccc2c(c1)OCO2)c1sc2cc(Cl)ccc2c1Cl | inactive
3 | C/C(=N\NC(=O)c1ccc(C)cc1)C1C(=O)c2ccccc2C1=O | inactive
4 | COc1ccccc1N1CCN(C(=O)c2ccc(Cl)c(S(=O)(=O)N3CCCC3)c2)CC1 | inactive
5 | CCOC(OCC)OCC | inactive
6 | Cc1ccc(C)c2[nH]c(=O)c(CN(Cc3cccnc3)C(=S)NCc3ccco3)cc12 | inactive
7 | Cc1ccc(CNC(=O)C2(C(F)(F)F)C/C(=C\CCO)CCCO2)o1 (stereo not given) | inactive
8 | COc1cccc(NC(=O)CC2C(=O)NCCN2C(=S)Nc2ccc(F)cc2)c1 (stereo not given) | inactive
9 | Cc1ccc(SCC(CC(C)C)N2CCN(CCc3ccccc3)CCC2=O)cc1 (stereo not given) | inactive
10 | COC(=O)c1sc(=S)n(-c2ccc(Cl)cc2)c1C | inactive
11 | COC(=O)c1ccc([C@@H](O)[C@H](C)C(=O)CC(=O)OC(C)(C)C)cc1 | inactive
12 | C[C@@H](O)[C@@H]1NC(=O)[C@H](CCCCN)NC(=O)[C@H](Cc2c[nH]c3ccccc23)NC(=O)[C@H](Cc2ccccc2)NC(=O)[C@H](Cc2ccccc2)NC(=O)[C@H](CC(N)=O)NC(=O)[C@H](CCCCN)NC(=O)[C@@H](NC(=O)[C@@H]2CCCN2)CSSC[C@@H](C(=O)N[C@@H](CCCCN)C(=O)O)NC(=O)[C@H](CO)NC(=O)[C@H](CO)NC(=O)[C@H](Cc2ccccc2)NC1=O (HELM PEPTIDE1{P.C.K.N.F.F.W.K.T.F.S.S.C.K}$PEPTIDE1,PEPTIDE1,2:R3-13:R3$$$V2.0) | inactive
13 | Cc1ccccc1N1CCN(Cc2nc(Cc3ccccc3F)no2)CC1 | inactive
14 | O=c1cc(-c2ccc(O)cc2)oc2c(-c3cc(-c4cc(=O)c5c(O)cc(O)cc5o4)ccc3O)c(O)ccc12 | inactive
15 | O=C(CSc1nc(O)c(Cc2ccccc2)c(=O)[nH]1)Nc1nc2c(s1)CCCC2 | inactive
16 | CCOC(=O)C1=C(CN2CCc3ccccc32)NC(=O)NC1c1ccc(Cl)cc1 (stereo not given) | inactive
17 | C=CCOC(=O)C(=C)C | inactive
18 | COc1ccc(-c2ccc(C3C4C=CCCC4(C)C(=O)N3Cc3ccccc3)c(F)c2)cc1OC (stereo not given) | inactive
19 | Cc1cccc(CNc2ccnc(-c3cccnc3)n2)c1 | inactive
20 | OCCC(O)CO (stereo not given) | inactive
21 | C/C=C/c1ccc(OCC(O)CN2CCCCCCC2)c(OC)c1 (stereo not given) | inactive
22 | Cc1ccc(N(C(=O)c2ccc(S(=O)(=O)N(C)C)cc2)C2C=CS(=O)(=O)C2)cc1 (stereo not given) | inactive
23 | CC[C@H](C)[C@H](NC(=O)[C@H](CCCNC(=N)N)NC(=O)[C@H](CCCNC(=N)N)NC(=O)[C@H](CC(C)C)NC(=O)[C@H](Cc1ccccc1)NC(=O)CNC(=O)CNC(=O)[C@@H](N)Cc1ccc(O)cc1)C(=O)N[C@@H](CCCNC(=N)N)C(=O)N1CCC[C@H]1C(=O)N[C@@H](CCCCN)C(=O)N[C@@H](CC(C)C)C(=O)N[C@@H](CCCCN)C(=O)N[C@@H](Cc1c[nH]c2ccccc12)C(=O)N[C@@H](CC(=O)O)C(=O)N[C@@H](CC(N)=O)C(=O)N[C@@H](CCC(N)=O)C(=O)O | inactive
24 | CC(C)=CCC[C@]1(C)[C@@H](CC=C(C)C)C[C@@]2(CC=C(C)C)C(=O)[C@]1(C(=O)C(C)C)C(=O)C(CC=C(C)C)=C2O | inactive
25 | COC(=O)C(CC(C)C)NS(=O)(=O)c1cc(Br)ccc1Br (stereo not given) | inactive
